Results published in paper PMC4336329 (PLoS ONE, 2015).
The whole screen tested about 310,000 compounds, of which about 14,000 (4.5%) showed an effect of 50% or more. The effect is printed as a negative number. The full list was thinned out, with strong results kept by preference.

Target: human ether-à-go-go-related gene (hERG) potassium channel (human, UniProt Q12809)
Assay: primary screen, population patch clamp on CHO cells stably expressing hERG; higher = less effect of the substance
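Further: peak tail current of the secondary pulse compared with the same well before compound.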

Sequence of human ether-à-go-go-related gene (hERG) potassium channel (Q12809 whole entry, looked up): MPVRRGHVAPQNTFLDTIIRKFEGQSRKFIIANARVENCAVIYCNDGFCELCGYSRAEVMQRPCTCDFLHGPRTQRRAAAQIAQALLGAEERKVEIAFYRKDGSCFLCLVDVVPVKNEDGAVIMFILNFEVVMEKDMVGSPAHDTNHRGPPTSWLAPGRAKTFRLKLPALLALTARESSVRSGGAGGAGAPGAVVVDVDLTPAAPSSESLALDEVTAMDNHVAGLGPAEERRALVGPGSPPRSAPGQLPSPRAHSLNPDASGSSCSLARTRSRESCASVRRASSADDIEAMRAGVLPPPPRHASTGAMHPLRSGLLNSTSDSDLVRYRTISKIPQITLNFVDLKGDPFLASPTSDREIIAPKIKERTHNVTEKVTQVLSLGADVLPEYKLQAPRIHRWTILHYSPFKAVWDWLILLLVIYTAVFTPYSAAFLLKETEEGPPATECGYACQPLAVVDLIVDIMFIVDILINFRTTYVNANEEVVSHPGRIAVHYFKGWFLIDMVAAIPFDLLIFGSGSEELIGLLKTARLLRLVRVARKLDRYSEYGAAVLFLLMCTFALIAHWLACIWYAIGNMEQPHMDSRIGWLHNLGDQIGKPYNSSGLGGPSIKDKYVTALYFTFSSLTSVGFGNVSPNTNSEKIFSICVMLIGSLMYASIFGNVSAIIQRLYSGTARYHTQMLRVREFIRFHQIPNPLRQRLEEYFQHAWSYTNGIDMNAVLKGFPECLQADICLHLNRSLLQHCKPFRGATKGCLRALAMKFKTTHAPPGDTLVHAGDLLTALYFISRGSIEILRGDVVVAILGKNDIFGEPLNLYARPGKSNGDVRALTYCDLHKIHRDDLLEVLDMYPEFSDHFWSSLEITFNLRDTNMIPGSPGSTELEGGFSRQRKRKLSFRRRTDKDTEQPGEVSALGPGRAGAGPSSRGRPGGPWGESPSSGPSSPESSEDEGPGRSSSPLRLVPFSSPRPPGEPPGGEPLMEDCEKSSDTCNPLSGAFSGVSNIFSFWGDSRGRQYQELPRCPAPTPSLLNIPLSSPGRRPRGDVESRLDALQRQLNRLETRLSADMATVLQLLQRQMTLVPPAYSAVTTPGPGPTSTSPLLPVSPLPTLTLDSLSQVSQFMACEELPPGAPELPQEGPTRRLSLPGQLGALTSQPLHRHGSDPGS

| Structure (SMILES) | hERG current change (%, negative = inhibition) at 10uM [%] |
| --- | --- |
| Cc1ccc(NC(=O)CN(C)C(=O)CSc2nc3ccccc3o2)cc1 | -20.5 |
| OCCC1CN(Cc2ccc(Oc3ncccn3)cc2)CCN1CCc1ccccc1 (stereo not drawn) | -55.2 |
| Brc1ccc2c(c1)C(OC1CN3CCC1CC3)c1ccccc1CS2.O=C(O)/C=C\C(=O)O (stereo not drawn) | -71.4 |
| CCC(C)(CC(=O)Nc1nccs1)c1ccccc1 (stereo not drawn) | 7.66 |
| CCN(CC)S(=O)(=O)c1cccc(-c2n[nH]c(=S)n2/N=C/c2ccc(C(=O)OC)cc2)c1 | -34 |
| CCS(=O)(=O)NCC(c1cccnc1)N1CCN(c2ccccc2)CC1 (stereo not drawn) | -28.1 |
| COc1ccc(S(=O)(=O)Nc2cccc(S(=O)(=O)NC3=NCCC3)c2)cc1[N+](=O)[O-] | 18.6 |
| CCCCn1c(SCC(=O)OCC)nc2c1c(=O)[nH]c(=O)n2C | -41.9 |
| CCOC(=O)N1CCN(C(=O)C2CCCN(c3ncnc4c3nc3n4CCCCC3)C2)CC1 (stereo not drawn) | -22.9 |
| COc1ccc(CNC(=O)C2CCCN(c3ncnc4c3nc3n4CCCCC3)C2)cc1 (stereo not drawn) | -37.6 |
| CC1(C)CC(=O)C2=C(C1)N(c1ccccc1)C(=O)CC2c1ccsc1 (stereo not drawn) | -14.4 |
| O=C(c1ccco1)N1CCN(Cc2cccc(C(F)(F)F)c2)CC1 | -5.15 |
| O=C(NCCc1ccccc1)C1CCN(C2CCN(Cc3ccco3)CC2)CC1 | -62.7 |
| COc1ccc(OC)c(NC(=O)C2CCN(C(=O)C3CC(=O)N(c4ccc(C)cc4)C3)CC2)c1 (stereo not drawn) | -37.7 |
| COc1ccccc1CNC(=O)C1CC2Cn3c(nc4cc5ccccc5cc43)C2N1C (stereo not drawn) | -43.8 |
| Cc1cc(C)nc(/N=C(\N)Nc2ccc(CC(=O)OC(C)C)cc2)n1 | -67.6 |
| COc1ccccc1N(CC(=O)NC1CCCC1)C(=O)CCC(=O)Nc1ccccn1 | 6.68 |
| CCc1nn(CCCN2CCN(c3cccc(Cl)c3)CC2)c(=O)n1CCOc1ccccc1.Cl | -65 |
| CCc1ccccc1OCC(=O)OCC(=O)Nc1cc(C)on1 | -2.74 |
| C(=C\c1ccccc1)/CN1CCN(c2ncnc3c2oc2ccccc23)CC1 | -53.7 |

| Structure (SMILES) | hERG current change (%, negative = inhibition) at 10uM [%] |
| --- | --- |
| O=C(Cn1c(=O)c(=O)n(Cc2ccccc2)c2ccc(Cl)cc21)Nc1ccc(F)cc1F | 21.3 |
| Cc1ccc(C(C)(C)C)c(OCCCn2ccnc2)c1.O=C(O)C(=O)O | -16.6 |
| CCN(c1ccccc1)S(=O)(=O)c1ccc2ccccc2c1 | -3.29 |
| COc1ccc(CN2CCN(C(=O)c3cc(C4CC4)nn3-c3ccccc3)CC2)cc1F | -48.6 |
| O=C1N[C@@H](Cc2cn(S(=O)(=O)c3ccccc3)c3ccccc23)C(=O)N[C@H]1Cc1ccccc1 | 14.9 |
| S=C(NC1CCCC1)N1CCN(c2ccc(Cl)cc2)CC1 | -13.6 |
| Cc1nn(-c2ccccc2)c(C)c1-c1nnc(C(F)(F)F)o1 | 2.32 |
| CCCCN(Cc1ccccc1)C(=O)CCN1C(=O)C2C3C=CC(C3)C2C1=O (stereo not drawn) | 1.48 |
| Cc1nc2sc(C(c3cccs3)N3CCN(c4ccccc4)CC3)c(O)n2n1 (stereo not drawn) | -9.85 |
| O=C(COC(=O)c1ccc([N+](=O)[O-])cc1)Nc1cccnc1Cl | -1.85 |
| O=C1C(Cl)=C(N2CCOCC2)C(=O)N1c1ccc(Br)cc1 | 14.8 |
| COc1ccc(N2CC(C(=O)Nc3ccc([N+](=O)[O-])cc3Br)CC2=O)cc1 (stereo not drawn) | -69 |
| CCOC(=O)c1c(NC(=O)COC(=O)Cn2cnc3ccccc32)sc2c1CCC(C)C2 (stereo not drawn) | -3.78 |
| O=C(CN1C(=O)C2CC=CCC2C1=O)Nc1cc(C(F)(F)F)ccc1N1CCCC1 (stereo not drawn) | -24.6 |
| O=C(CSc1nc(-c2ccccc2)cs1)N1CCc2ccccc21 | 3.61 |
| COc1ccc(C(=O)CC(=O)C(=O)Nc2ccc(OC)c(Cl)c2)cc1 | 12.9 |
| CCn1c(SCC(=O)c2cccs2)nnc1-c1ccco1 | -2.68 |
| COc1cccc(NC(=O)CN(C)C(=O)c2cc(C3CC3)nn2-c2ccccc2)c1 | -23.1 |
| Cc1ccc(COC(=O)c2cc([N+](=O)[O-])ccc2N2CCOCC2)cc1 | -53.7 |
| O=C(CCn1c(=O)c2cccn2c2cccnc21)N1CCN(c2cccc(Cl)c2)CC1 | -58.8 |

| Structure (SMILES) | hERG current change (%, negative = inhibition) at 10uM [%] |
| --- | --- |
| Cc1ccc(CCNC(=O)C2CCCN(C(=O)N(C)C)C2)cc1 (stereo not drawn) | 8.01 |
| CCOC(=O)N1CCN(c2ncc(C(F)(F)F)cc2Cl)CC1 | 21.4 |
| O=C(N/N=C/c1coc2ccc(Cl)cc2c1=O)c1ccncc1 | 6.28 |
| NNc1nc2cc3c(cc2s1)OCCO3 | 14.1 |
| O=C(CN1CCN(Cc2ccccc2Cl)CC1)N/N=C/C=C\c1ccccc1[N+](=O)[O-] | -76.2 |
| Cc1ccc2c(Cl)c(C(=O)NCc3cccnc3)sc2c1 | -46.4 |
| Cc1cccc(N2CC(O)(c3cccs3)[N+]3=C2CCCC3)c1C.[Br-] (stereo not drawn) | -43.5 |
| CCc1ccc2c(c1)c(N=NC1=NC(=O)CS1)c(O)n2C | 0.556 |
| CC(=O)Nc1ccc(S(=O)(=O)N(C)CC(=O)OCC(=O)N(C)C2CCS(=O)(=O)C2)cc1 (stereo not drawn) | 18.8 |
| CN(CCc1nc2ccccc2[nH]1)Cc1nc(CC2CC2)no1 | -13.7 |
| O=Cc1c[nH]c2ccc(C(=O)c3ccccc3)cc12 | 3.97 |
| O=C(c1cc2nc(-c3ccco3)cc(C(F)(F)F)n2n1)N1CCN(c2ccc(F)cc2)CC1 | -34.5 |
| Cc1cc(/C=C2/C(=O)N(C)C(=S)N2C)c(C)n1C1CC1 | 4.03 |
| CCCc1ccc(C(C)NC(=S)NCc2ccc(F)cc2)cc1 (stereo not drawn) | 18.6 |
| CCN(C(=O)C1=COCCO1)c1nc2c(C)cccc2s1 | -17.2 |
| O=C(OCC(=O)N1CCN(C(=O)c2ccco2)CC1)c1cc(-c2ccc(F)cc2)nc2ccccc12 | -59.4 |
| COc1cccc(CN2CCN(C3CSCCSC3)CC2CCO)c1 (stereo not drawn) | -13 |
| COc1ccc(CC(=O)N2CC(C)CC(C)C2)cc1OC (stereo not drawn) | 5.21 |
| CCCCCCCCCCCC(=O)N/N=C/c1ccco1 | -11.2 |
| CC(C)(C)c1ccc(-n2nc(C(N)=O)c(O)cc2=O)cc1 | 12.9 |
